Results: PMC4336329 (PLoS ONE, 2015)
Hit rate of the full screen: of about 310,000 compounds, about 14,000 (4.5%) showed an effect of 50% or more. The effect is printed as a negative number. This is one part of a sample in which strong results are shown more often than they occur.

Each compound was assayed against human ether-à-go-go-related gene (hERG) potassium channel (human, UniProt Q12809) (assay: primary screen, population patch clamp on CHO cells stably expressing hERG; higher = less effect of the substance).
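Further: peak tail current of the secondary pulse compared with the same well before compound.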

human ether-à-go-go-related gene (hERG) potassium channel, sequence (Q12809 whole entry, looked up): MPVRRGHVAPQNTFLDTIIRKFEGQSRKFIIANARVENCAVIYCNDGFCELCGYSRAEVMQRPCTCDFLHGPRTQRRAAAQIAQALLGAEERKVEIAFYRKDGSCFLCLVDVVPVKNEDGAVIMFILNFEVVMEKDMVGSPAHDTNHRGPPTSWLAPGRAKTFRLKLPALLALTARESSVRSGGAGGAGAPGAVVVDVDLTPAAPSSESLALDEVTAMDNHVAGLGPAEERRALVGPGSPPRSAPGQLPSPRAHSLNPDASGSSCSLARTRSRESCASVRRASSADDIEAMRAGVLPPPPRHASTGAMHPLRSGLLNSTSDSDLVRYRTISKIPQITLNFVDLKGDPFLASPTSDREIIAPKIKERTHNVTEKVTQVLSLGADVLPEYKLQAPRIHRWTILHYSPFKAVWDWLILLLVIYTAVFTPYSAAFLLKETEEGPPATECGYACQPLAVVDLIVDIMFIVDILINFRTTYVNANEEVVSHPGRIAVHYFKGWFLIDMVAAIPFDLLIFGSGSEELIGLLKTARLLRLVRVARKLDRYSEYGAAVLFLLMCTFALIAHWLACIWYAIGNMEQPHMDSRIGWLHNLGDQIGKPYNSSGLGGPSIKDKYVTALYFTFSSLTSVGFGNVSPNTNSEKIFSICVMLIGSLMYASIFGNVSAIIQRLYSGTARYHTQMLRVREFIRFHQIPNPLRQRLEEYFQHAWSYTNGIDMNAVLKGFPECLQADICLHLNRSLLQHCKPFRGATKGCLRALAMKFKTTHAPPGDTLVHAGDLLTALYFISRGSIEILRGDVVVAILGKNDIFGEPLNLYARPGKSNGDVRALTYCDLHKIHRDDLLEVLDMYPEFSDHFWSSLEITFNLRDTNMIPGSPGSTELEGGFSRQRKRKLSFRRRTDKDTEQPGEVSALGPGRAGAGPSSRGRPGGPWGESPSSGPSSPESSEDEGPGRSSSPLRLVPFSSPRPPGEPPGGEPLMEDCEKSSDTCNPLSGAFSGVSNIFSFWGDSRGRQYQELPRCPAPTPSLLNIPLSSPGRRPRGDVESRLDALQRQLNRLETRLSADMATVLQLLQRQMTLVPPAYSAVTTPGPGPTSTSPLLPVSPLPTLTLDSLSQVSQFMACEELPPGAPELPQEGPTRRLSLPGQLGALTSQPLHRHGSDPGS

Row | SMILES | hERG current change (%, negative = inhibition) at 10uM [%]
1 | CCCC(=O)Nc1cc(-c2nnc(OC)c3ccccc23)ccc1N1CCCCC1 | -36.3
2 | Clc1ccc(Nc2c3c(nc4ncnn24)CCC3)cc1 | 8.29
3 | Cc1ccc(C(C)C)c(OCc2nn(CC(=O)c3ccc(Cl)cc3)c3[n+]2CCCCC3)c1.[Br-] | -73.3
4 | Cc1onc(-c2ccccc2)c1C(=O)NC(C)C1CCCO1 (centres unmarked) | 10.5
5 | COCCNC(=O)c1cccc(OC2CCN(Cc3ccc(F)cc3OC)CC2)c1 | -23.1
6 | CCOc1ccc(C(=O)COC(=O)CNC(=O)C2CCCCC2)cc1 | -0.0501
7 | N#CCCN(C(=O)COC(=O)CNC(=O)C12CC3CC(CC(C3)C1)C2)c1ccccc1 | -23.5
8 | O=C(O)C1CSC(CCc2ccccc2)N1 (centres unmarked) | 14
9 | COc1ccc(NC(=O)CSc2nnc(-c3cccs3)n2N)c(OC)c1 | 0.565
10 | CCCCNC(=O)c1cn(C)c2ccc(S(=O)(=O)N3CCCC3)cc2c1=O | 12.6
11 | CN1CCN(c2ccccc2NC(=O)c2ccc(Br)o2)CC1 | -67.9
12 | COc1cc(OC)c(OC)cc1CN1CCN(Cc2cccc(F)c2)CC1.O=C(O)C(=O)O | 10.2
13 | Cc1ccc(CNC(=O)C2CC=CCC2C(=O)O)cc1 (centres unmarked) | 16.3
14 | C/C(=N\NC(=O)c1ccc(N(C)C)cc1)c1ccc(C)c(C)c1 | -14.5
15 | Cc1cc(-c2nn(-c3ccccc3F)cc2CNCCc2cnccn2)c(C)s1 | -52.3
16 | O=C(c1ccco1)N1N=C(c2ccccc2)CC1c1ccc2nccnc2c1 (centres unmarked) | -45
17 | O=C(NCCN1CCN(c2ccccc2Cl)CC1)Nc1ccccc1 | -34.1
18 | O=C(NCc1ccccc1Cl)C1CCN(c2ncnc3c2nc2n3CCCCC2)CC1 | -30.9
19 | Cc1ccc(-c2ccc(CO)o2)cc1N | 9.48
20 | O=C(CCc1nnc(CCc2ccccc2)o1)N1CCCCC1CCn1cccn1 (centres unmarked) | -51.1
21 | Cc1nc(NC(=O)CN2CCCCC2)sc1C(=O)N(C)C | 1.37
22 | CCCC(=O)Nc1ccc2c(c1)nc(CN1CCCCC1)n2C | 2.55

Row | SMILES | hERG current change (%, negative = inhibition) at 10uM [%]
23 | O=c1[nH]c(=S)[nH]c2scc(-c3ccc(Br)cc3)c12 | 16.3
24 | COc1cc(OC)cc(C(=O)NCCSc2c[nH]c3ccccc23)c1 | -17.1
25 | Cc1cc(N2CCN(C)CC2)n2nc(-c3ccc(Cl)cc3)nc2n1 | -77.3
26 | Cc1sc2ncnc(N3CCC(C(=O)NNC(=O)c4ccc(F)cc4)CC3)c2c1C | -21.9
27 | CC1CCCCN1CC(=O)NC(c1ccccc1)c1ccccc1.O=C(O)C(=O)O (centres unmarked) | -65.8
28 | Cc1ccc2oc(/N=C(\N)NC(=O)C(C)(C)C)nc2c1 | 4.85
29 | COc1ccc(NC(=O)N(Cc2cc3cc(C)ccc3[nH]c2=O)CC2CCCO2)cc1 (centres unmarked) | -25.2
30 | O=C(COc1cc2oc(=O)c3c(c2cc1Cl)CCC3)Nc1cccnc1 | 6.03
31 | COc1ccc(-c2nn(CCC#N)cc2C(=O)NCc2ccccc2)cc1[N+](=O)[O-] | -59.7
32 | COc1ccc2nc(NC(=O)CSCc3c(C)noc3C)sc2c1 | 1.24
33 | N#Cc1ccc(C23CC4(C2)[C@H](CN(Cc2ccc(C(F)(F)F)cc2)[C@@H]4c2ccccc2)C3c2ccccc2)cc1 (some centres unmarked) | 13.5
34 | CCCCC(NC(C)=O)c1nc2ccccc2[nH]1 (centres unmarked) | 23.1
35 | CC(=O)Cn1ncc(N2CCOCC2)c(Cl)c1=O | 4.26
36 | C/C(=N\N1CCN(Cc2ccc(Cl)cc2)CC1)c1ccc(F)cc1 | -51.6
37 | COc1ccc(COCC(O)CN2CCc3ccccc3C2)cc1OC.Cl (centres unmarked) | 1.52
38 | CC(=O)n1cc([C@H]2C=C(C(=O)N3CCOCC3)O[C@@H](OCCCCO)C2)c2ccccc21 | -17.1
39 | CCN(CC)c1ccc(/C=C2\NC(=O)NC2=O)cc1 | 19.5
40 | Cc1ccc(NC(=O)CN2CCCCCC2)cc1[N+](=O)[O-] | 23.1
41 | CCCCn1c(=O)[nH]c(=O)c2c1nc(-c1cc(Cl)c(OC)c(OC)c1)n2C | 16.2
42 | Cc1c(Cl)cccc1NC(=S)N(CCCN1CCOCC1)Cc1cccs1 | -26.5
43 | Cc1ccc(-n2c(C)c3c(C)nnc(C)c3c2C)cc1C | -34
44 | Cc1cc(=O)n(C)c(=O)n1CCCCCCOc1cccc([N+](=O)[O-])c1 | -69.3
